Test results published in the supplement of paper PMC10849652.
The full data set covers some 7,900 targets. This sample favours those with a hit. About 0.6% of all pairs of compound and target were hits.

Compound: Cc1cc(Nc2cc(CN3CCOCC3)c3nc(C)c(Cc4ccc(Cl)cc4F)n3n2)n[nH]1 [gandotinib]
Experiment: log2 fold change, soluble protein after heating vs DMSO (PISA); higher = thermal stabilisation; K562 cells, 10 uM, 30 min; active = over 0.2 and 3.5 SD of the protein, either way, in both replicates (recomputed)
Procedure, shortened: (§1)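 For each measurement, 10 μM compound was applied for 30 min to K562 cells at 2×10^6 cells/mL. Aliquots were heated for 3 min across 48°C-58°C, pooled, and extracted in PBS with 0.5% NP-40 at 4°C; the supernatant after 21,000xg for 90 min was soluble protein. This was quantified by TMTpro 16plex LC-MS/MS with channel sums equalised, and thermal stability was reported relative to control samples from duplicates, on a log2 fold-change scale.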

UniProt Q6UUV9, sequence (Q6UUV9 whole entry, looked up): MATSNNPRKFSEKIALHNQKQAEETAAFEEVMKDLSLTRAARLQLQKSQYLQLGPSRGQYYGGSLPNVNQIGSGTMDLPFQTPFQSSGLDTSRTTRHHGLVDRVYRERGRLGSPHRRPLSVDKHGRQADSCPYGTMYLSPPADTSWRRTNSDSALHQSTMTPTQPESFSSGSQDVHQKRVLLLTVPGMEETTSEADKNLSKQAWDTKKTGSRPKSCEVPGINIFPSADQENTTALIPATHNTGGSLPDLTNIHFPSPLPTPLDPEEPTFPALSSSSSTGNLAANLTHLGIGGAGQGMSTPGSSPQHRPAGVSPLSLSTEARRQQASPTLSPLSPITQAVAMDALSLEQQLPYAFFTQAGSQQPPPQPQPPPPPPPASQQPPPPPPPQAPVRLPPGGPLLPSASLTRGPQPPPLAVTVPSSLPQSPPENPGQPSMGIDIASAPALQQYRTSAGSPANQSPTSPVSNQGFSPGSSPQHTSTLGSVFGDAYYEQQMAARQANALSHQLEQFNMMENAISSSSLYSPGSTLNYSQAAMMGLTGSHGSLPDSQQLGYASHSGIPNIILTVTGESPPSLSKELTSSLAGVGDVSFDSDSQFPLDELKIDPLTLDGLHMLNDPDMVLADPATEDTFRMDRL
UniProt P51636, sequence (P51636 whole entry, looked up): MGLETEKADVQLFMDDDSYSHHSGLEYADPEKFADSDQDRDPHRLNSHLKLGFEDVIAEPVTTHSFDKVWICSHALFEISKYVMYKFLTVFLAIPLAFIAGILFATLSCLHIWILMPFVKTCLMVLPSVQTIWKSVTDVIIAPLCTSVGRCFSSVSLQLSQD
UniProt P15954, sequence (P15954 whole entry, looked up): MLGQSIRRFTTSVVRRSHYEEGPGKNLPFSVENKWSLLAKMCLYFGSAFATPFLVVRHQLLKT
UniProt Q9H9S4, sequence (Q9H9S4 whole entry, looked up): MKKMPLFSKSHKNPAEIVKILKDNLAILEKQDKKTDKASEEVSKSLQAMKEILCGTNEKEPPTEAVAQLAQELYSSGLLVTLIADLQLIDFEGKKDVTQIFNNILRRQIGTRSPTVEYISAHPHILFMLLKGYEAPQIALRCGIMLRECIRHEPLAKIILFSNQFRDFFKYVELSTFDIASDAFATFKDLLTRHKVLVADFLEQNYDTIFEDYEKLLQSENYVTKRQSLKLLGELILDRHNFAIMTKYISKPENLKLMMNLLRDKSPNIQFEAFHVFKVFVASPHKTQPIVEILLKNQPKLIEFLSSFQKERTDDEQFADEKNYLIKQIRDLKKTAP
UniProt Q9UJA2, sequence (Q9UJA2 whole entry, looked up): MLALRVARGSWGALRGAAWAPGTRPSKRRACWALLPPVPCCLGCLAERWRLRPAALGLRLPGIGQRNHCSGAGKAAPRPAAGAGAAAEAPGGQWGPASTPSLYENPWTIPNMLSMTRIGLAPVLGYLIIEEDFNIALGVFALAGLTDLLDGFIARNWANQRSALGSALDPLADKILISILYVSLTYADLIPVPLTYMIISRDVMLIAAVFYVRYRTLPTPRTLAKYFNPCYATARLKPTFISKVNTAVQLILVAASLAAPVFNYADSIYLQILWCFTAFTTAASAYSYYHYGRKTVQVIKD
UniProt Q9Y2V0, sequence (Q9Y2V0 whole entry, looked up): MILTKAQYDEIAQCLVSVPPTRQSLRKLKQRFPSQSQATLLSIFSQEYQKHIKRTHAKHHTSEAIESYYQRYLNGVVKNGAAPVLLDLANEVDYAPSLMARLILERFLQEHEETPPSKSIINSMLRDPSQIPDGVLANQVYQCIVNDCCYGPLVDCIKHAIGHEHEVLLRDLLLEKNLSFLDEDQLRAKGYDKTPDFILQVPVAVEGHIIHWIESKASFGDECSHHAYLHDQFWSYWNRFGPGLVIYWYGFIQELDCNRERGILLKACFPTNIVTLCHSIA
UniProt Q02224, sequence (Q02224 whole entry, looked up): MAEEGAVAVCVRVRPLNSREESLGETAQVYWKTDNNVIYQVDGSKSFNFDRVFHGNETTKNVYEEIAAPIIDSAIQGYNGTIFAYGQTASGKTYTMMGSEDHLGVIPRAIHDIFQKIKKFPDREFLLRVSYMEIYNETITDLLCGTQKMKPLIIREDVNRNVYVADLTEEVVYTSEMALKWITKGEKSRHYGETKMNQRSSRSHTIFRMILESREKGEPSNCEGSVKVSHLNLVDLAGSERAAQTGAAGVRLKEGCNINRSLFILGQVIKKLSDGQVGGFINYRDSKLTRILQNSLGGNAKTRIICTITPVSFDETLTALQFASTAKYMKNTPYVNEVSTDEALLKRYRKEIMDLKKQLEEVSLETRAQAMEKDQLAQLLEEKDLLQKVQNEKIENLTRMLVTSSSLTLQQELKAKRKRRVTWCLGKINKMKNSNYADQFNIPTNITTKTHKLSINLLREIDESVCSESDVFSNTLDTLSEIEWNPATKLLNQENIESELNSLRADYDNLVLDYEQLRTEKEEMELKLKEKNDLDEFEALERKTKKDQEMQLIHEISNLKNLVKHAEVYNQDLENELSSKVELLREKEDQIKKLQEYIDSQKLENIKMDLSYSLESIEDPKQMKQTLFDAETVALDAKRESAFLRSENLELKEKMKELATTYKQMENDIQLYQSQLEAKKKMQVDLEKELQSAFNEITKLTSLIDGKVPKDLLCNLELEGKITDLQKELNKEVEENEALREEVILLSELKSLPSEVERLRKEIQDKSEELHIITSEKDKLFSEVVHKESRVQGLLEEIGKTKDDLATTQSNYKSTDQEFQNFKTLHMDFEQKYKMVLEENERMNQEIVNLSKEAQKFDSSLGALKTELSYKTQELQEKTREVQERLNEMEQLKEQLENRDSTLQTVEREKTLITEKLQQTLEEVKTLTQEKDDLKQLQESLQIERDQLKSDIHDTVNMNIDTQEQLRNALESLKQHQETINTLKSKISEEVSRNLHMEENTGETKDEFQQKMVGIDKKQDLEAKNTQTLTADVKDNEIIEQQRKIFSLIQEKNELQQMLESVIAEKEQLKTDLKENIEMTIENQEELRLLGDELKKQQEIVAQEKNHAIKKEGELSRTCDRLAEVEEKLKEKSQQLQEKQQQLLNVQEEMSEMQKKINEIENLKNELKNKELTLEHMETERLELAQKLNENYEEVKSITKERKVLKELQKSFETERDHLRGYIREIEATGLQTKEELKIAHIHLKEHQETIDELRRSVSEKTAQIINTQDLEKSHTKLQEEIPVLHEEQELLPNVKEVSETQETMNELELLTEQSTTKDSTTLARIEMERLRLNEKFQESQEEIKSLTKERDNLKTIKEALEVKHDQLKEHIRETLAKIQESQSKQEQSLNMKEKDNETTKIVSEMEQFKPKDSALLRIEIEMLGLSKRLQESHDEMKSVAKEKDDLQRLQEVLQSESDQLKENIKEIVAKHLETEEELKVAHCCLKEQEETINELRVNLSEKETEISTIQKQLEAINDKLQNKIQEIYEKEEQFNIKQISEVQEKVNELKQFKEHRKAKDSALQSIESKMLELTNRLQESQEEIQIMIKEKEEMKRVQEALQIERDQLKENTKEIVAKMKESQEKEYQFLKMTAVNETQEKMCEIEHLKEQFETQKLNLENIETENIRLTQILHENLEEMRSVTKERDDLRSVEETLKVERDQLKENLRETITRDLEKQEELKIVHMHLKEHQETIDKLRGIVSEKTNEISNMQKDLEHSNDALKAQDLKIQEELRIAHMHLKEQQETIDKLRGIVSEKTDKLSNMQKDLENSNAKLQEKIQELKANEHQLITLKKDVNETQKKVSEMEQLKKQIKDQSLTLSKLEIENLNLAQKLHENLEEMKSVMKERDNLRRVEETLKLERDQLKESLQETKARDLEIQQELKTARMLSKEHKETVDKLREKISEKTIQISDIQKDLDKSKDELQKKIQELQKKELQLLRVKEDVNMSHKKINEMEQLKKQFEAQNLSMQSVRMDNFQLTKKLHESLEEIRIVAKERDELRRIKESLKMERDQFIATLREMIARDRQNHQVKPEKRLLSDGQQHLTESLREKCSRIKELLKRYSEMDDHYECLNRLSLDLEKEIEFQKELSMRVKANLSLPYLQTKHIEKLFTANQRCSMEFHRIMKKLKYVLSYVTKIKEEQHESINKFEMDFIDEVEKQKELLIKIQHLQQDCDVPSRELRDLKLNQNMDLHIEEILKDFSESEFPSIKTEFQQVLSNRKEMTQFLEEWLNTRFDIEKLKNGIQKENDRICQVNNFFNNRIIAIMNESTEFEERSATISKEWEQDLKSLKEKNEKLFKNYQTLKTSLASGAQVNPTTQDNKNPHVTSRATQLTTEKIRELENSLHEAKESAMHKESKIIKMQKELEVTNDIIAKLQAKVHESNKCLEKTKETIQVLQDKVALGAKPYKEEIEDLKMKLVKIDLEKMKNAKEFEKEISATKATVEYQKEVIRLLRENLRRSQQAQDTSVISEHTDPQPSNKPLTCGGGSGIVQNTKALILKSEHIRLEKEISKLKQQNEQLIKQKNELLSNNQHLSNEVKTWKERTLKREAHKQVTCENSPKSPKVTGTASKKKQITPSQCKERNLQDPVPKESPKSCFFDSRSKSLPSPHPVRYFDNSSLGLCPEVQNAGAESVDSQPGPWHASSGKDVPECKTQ
UniProt Q14790, sequence (Q14790 whole entry, looked up): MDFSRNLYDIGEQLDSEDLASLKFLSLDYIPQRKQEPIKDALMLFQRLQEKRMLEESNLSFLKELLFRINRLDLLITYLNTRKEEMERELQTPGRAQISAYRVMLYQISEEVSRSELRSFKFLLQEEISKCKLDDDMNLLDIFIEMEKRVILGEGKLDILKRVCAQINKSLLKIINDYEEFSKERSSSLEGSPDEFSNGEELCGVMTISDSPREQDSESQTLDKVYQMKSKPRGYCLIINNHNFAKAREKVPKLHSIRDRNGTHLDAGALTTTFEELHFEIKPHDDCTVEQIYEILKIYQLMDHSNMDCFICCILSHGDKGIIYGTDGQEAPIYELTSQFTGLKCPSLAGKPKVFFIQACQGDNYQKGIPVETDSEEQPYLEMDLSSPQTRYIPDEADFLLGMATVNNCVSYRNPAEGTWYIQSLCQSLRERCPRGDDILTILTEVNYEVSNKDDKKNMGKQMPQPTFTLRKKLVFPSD

Target | log2 fold change
CASP8 isoform 9 (UniProt Q14790) | -0.07 (inactive)
COX7C (UniProt P15954) | 0.043 (inactive)
COMMD1 (UniProt Q8N668) | 0.42 (active)
C15orf41 (UniProt Q9Y2V0) | -0.027 (inactive)
CAB39L (UniProt Q9H9S4) | 0.448 (active)
CDK19 (UniProt Q9BWU1) | -0.051 (inactive)
CHAF1A (UniProt Q13111) | -0.035 (inactive)
COPS3 isoform 2 (UniProt Q9UNS2) | -0.084 (inactive)
C19orf54 (UniProt Q5BKX5) | -0.073 (inactive)
CAV2 (UniProt P51636) | 0.043 (inactive)
CMTM3 (UniProt Q96MX0) | 0.132 (inactive)
COX7B (UniProt P24311) | 0.05 (inactive)
CCNC (UniProt P24863) | -0.088 (inactive)
CDK17 isoform 2 (UniProt Q00537) | 0.057 (inactive)
CHST11 (UniProt Q9NPF2) | 0.029 (inactive)
CDK16 isoform 2 (UniProt Q00536) | 0.436 (active)
CRLS1 (UniProt Q9UJA2) | -0.083 (inactive)
CHST10 (UniProt O43529) | 0.087 (inactive)
CDCA2 (UniProt Q69YH5) | 0.098 (inactive)
CENPE (UniProt Q02224) | 0.052 (inactive)
CNN3 (UniProt Q15417) | -0.1 (inactive)
CLINT1 isoform 3 (UniProt Q14677) | 0.047 (inactive)
CDKN1B (UniProt P46527) | 0.077 (inactive)
C1D (UniProt Q13901) | 0.01 (inactive)
CRTC1 isoform 2 (UniProt Q6UUV9) | 0.008 (inactive)
CLN5 (UniProt O75503) | -0.077 (inactive)
CHPT1 (UniProt Q8WUD6) | 0.038 (inactive)

Compound: Cc1cc(Nc2cc(N3CCN(C)CC3)nc(Sc3ccc(NC(=O)C4CC4)cc3)n2)n[nH]1 [tozasertib]
Experiment: as above
Procedure, shortened: as §1

Target | log2 fold change
CASP8 isoform 9 (UniProt Q14790) | 0.181 (inactive)
COX7C (UniProt P15954) | -0.015 (inactive)
CCDC57 (UniProt Q2TAC2) | 0.04 (inactive)
CRTC2 (UniProt Q53ET0) | -0.057 (inactive)
COMMD1 (UniProt Q8N668) | -0.049 (inactive)
C15orf41 (UniProt Q9Y2V0) | 0.1 (inactive)
C6orf120 (UniProt Q7Z4R8) | -0.032 (inactive)
COG2 (UniProt Q14746) | -0.153 (inactive)
CAB39L (UniProt Q9H9S4) | 0.03 (inactive)
CDK19 (UniProt Q9BWU1) | -0.197 (inactive)
COPS3 isoform 2 (UniProt Q9UNS2) | -0.165 (inactive)
C19orf54 (UniProt Q5BKX5) | 0.006 (inactive)
CAV2 (UniProt P51636) | -0.115 (inactive)
CMTM3 (UniProt Q96MX0) | -0.026 (inactive)
COX7B (UniProt P24311) | 0.072 (inactive)
CHST11 (UniProt Q9NPF2) | -0.033 (inactive)
CRLS1 (UniProt Q9UJA2) | 0 (inactive)
CDC42SE1 (UniProt Q9NRR8) | -0.106 (inactive)
CHST10 (UniProt O43529) | -0.037 (inactive)
CDCA2 (UniProt Q69YH5) | -0.159 (inactive)
CENPE (UniProt Q02224) | -0.155 (inactive)
CEP128 (UniProt Q6ZU80) | 0.041 (inactive)
CNN3 (UniProt Q15417) | 0.069 (inactive)
CD84 (UniProt Q9UIB8) | -0.055 (inactive)
CLINT1 isoform 3 (UniProt Q14677) | -0.025 (inactive)
C1D (UniProt Q13901) | 0.005 (inactive)
C22orf39 (UniProt Q6P5X5) | 0.096 (inactive)
CRTC1 isoform 2 (UniProt Q6UUV9) | -0.004 (inactive)
CLN5 (UniProt O75503) | -0.115 (inactive)
CHPT1 (UniProt Q8WUD6) | -0.016 (inactive)

Compound: Cc1cc(SCc2sc(-c3ccc(C(F)(F)F)cc3)nc2C)ccc1OCC(=O)O
Experiment: as above
Procedure, shortened: as §1

Target | log2 fold change
CASP8 isoform 9 (UniProt Q14790) | -0.007 (inactive)
COX7C (UniProt P15954) | -0.114 (inactive)
C15orf41 (UniProt Q9Y2V0) | -0.004 (inactive)
C6orf120 (UniProt Q7Z4R8) | 0.113 (inactive)
COG2 (UniProt Q14746) | 0.061 (inactive)
CAB39L (UniProt Q9H9S4) | 0.053 (inactive)
CDK19 (UniProt Q9BWU1) | 0.034 (inactive)
CHAF1A (UniProt Q13111) | -0.04 (inactive)
C19orf54 (UniProt Q5BKX5) | 0.032 (inactive)
CAV2 (UniProt P51636) | 0.035 (inactive)
CMTM3 (UniProt Q96MX0) | -0.102 (inactive)
COX7B (UniProt P24311) | 0.014 (inactive)
CCNC (UniProt P24863) | 0.018 (inactive)
CDK17 isoform 2 (UniProt Q00537) | 0.126 (inactive)
CDK16 isoform 2 (UniProt Q00536) | 0.096 (inactive)
CDK4 (UniProt P11802) | 0.021 (inactive)
CRLS1 (UniProt Q9UJA2) | 0.05 (inactive)
CDC42SE1 (UniProt Q9NRR8) | -0.04 (inactive)
CENPE (UniProt Q02224) | 0.24 (inactive)
CEP128 (UniProt Q6ZU80) | -0.07 (inactive)
CNN3 (UniProt Q15417) | 0.15 (inactive)
CD84 (UniProt Q9UIB8) | 0.056 (inactive)
CLINT1 isoform 3 (UniProt Q14677) | -0.097 (inactive)
CDKN1B (UniProt P46527) | -0.06 (inactive)
C22orf39 (UniProt Q6P5X5) | -0.135 (inactive)
CRTC1 isoform 2 (UniProt Q6UUV9) | -0.076 (inactive)
CLN5 (UniProt O75503) | 0.073 (inactive)
CHPT1 (UniProt Q8WUD6) | 0.015 (inactive)
